Source: PubChem (several laboratories)
Most compounds without a hit are left out; they make up all but 4.1% or so of the library.
DAX1 inh-1: inhibits human nuclear receptor DAX1 | HEK293 Gal4-DAX1 luciferase reporter, luminescence | inhibition, % at 6.75 µM | 340,000 tested, 0.99% active | AID 504766;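 active = inhibition above the mean over all tested compounds plus 3 SD, cut at about 4.2% in these data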;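 also: 0% = DAX1-transfected cells with DMSO and 100% = empty-vector control cells with DMSO; inhibition shows as a rise in luminescence from relieved DAX1 repression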
DAX1 inh-2: DAX1 (NR0B1) inhibition, primary screen. HEK293T StAR-luciferase reporter, SF-1/DAX-1 repression relief. inhibition, % at 6.8 µM. 370,000 tested, 1.1% active;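 active = inhibition above the mean over all tested compounds plus 3 SD, cut at about 3.6% in these data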;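 also: 0% = DAX-1 cells with DMSO and 100% = cells lacking DAX-1 with DMSO; higher inhibition means more luminescence from relief of DAX-1 repression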
ssDAF-12 act: activates DAF-12 receptor from parasite S. stercoralis; HEK293 ssDAF-12/GRIP1 lit1-tk-luc reporter, luminescence; % of 3 µM dafachronic acid response; activation, % at 6.8 µM; 370,000 tested, 1% active;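 active = activation above the mean over all tested compounds plus 3 SD, cut at about 0.9% in these data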;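 also: 0% = DMSO-only wells and 100% = 3 µM delta7-dafachronic acid wells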
hcDAF-12 act: H. contortus DAF-12 activation, primary screen | HEK293 hcDAF-12 lit1-tk-luc reporter, luminescence; 0% DMSO, 100% Δ7-dafachronic acid | 370,000 tested, 1.4% active | activation, % at 6.8 µM;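 active = activation above the mean of all tested compounds plus 3 SD, cut at about 5.5% in these data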;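 also: 100% = response to 3 µM Δ7-dafachronic acid high control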
hgDAF12 agonist: hgDAF-12 agonism, primary luciferase screen. HEK293 GAL4-hgDAF12 UAS-luciferase reporter, agonist luminescence; normalized to butyrate control. activation, % at 6.8 µM. 370,000 tested, 1.8% active;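 active = activation above a cutoff set at the mean of all screened compounds plus 3 SD, cut at about 10% in these data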;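 also: 0% = DMSO wells and 100% = sodium butyrate wells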
PolyA inhibitor: yeast polyadenylation inhibition. S. cerevisiae SKY197-pL101 polyadenylation reporter, beta-gal luminescence; efflux-impaired pdr1/pdr3 knockout yeast; score 100 = 6 SD above DMSO. activity score, % at 12 µM. 300,000 tested, 0.02% active. AID 1875;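 active = lowest replicate activity score at least 50, where 100 means six control SD above control mean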;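 also: yeast exposed to compound for 9 h at 30 °C; higher score means more reporter readthrough which indicates perturbed polyadenylation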
hgDAF12 conf: hgDAF-12 agonism, confirmation assay | HEK293 GAL4-hgDAF12 luciferase reporter, agonist mode; percent of butyrate response | activation, % at 6.8 µM | shares compounds with hgDAF12 agonist | AID 743050 | 3,300 tested, 80% active;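 active = mean activation over triplicate wells above the hit cutoff derived from the earlier primary screen, cut at about 11% in these data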;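 also: 0% = DMSO low control and 100% = 2 mM sodium butyrate high control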
LXR ag 2: activates human LXR-beta, counter-screen for DAF-12 agonists. shares compounds with hgDAF12 agonist. HEK293 Gal4-LXR luciferase reporter, 24 h. activation, % at 6.8 µM. 3,300 tested, under 10 active. AID 743051;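 active = mean activation of the triplicate above a set limit carried over from the primary screen, none filed active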
Target sequence (P55055 whole entry, looked up, the tested form may be a part): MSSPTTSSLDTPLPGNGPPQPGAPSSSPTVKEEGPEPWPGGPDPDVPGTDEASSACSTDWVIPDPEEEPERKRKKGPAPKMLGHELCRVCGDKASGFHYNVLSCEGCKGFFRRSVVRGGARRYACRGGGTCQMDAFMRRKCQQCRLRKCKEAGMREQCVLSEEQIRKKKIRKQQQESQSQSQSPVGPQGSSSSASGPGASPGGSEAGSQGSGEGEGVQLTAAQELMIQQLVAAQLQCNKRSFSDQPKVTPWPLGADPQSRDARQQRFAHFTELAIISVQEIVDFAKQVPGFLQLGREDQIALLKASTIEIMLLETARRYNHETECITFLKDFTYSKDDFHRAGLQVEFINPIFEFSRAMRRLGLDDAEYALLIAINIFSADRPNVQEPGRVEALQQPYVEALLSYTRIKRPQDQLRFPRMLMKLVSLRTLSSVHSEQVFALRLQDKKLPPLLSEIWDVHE
* hit, by the source's call; / = not tested or not shown.

SMILES	DAX1 inh-1	DAX1 inh-2	ssDAF-12 act	hcDAF-12 act	hgDAF12 agonist	PolyA inhibitor	hgDAF12 conf	LXR ag 2
CCOc1ccc(-n2c(COc3ccccc3)nnc2SCC(=O)Nc2ccc3c(c2)OCCO3)cc1	/	-1	-1	-3	-3	/	/	/
CC1=CC(=C2C(=O)c3ccccc3C2=O)C=C(C)N1Cc1ccco1	2	3	0	3	16*	10	13*	1
CCc1ccc(CCNC(=O)OCCCN2CCC3(CCC(C)CC3)C2=O)cc1 (centres undefined)	/	-2	-2	-4	0	/	/	/
Cc1ccccc1OCc1nc2ccccc2c(=O)n1/N=C/c1c[nH]c2ccccc12	-1	1	-1	2	0	-14	/	/
CCOc1ccc2nc(NC(=O)c3ccco3)sc2c1	-4	2	0	5	16*	-2	17*	1
Cc1ccc2c(c1)[C@H]1[C@H](CO2)[C@H](c2ccccc2)[C@]2(C)C(=O)Nc3cc(F)ccc3C(=O)N12	-2	-2	-1	0	5	/	/	/
O=C(Nc1ccc2ccccc2c1)C1CC2CCC1C2 (centres undefined)	/	/	0	3	15*	/	12*	1
Cc1cc(NS(=O)(=O)c2ccc(NC(=O)CSc3nnc(-c4ccncc4)n3-c3ccccc3)cc2)nc(C)n1	/	1	-2	-4	0	/	/	/
C=CCn1c(Cc2cccs2)nnc1SCC(=O)Nc1ccc(C)cc1	/	0	-1	-3	-2	/	/	/
C/C(=N\NC(=O)c1ccn(C)n1)c1cccc(NC(=O)c2ccc(C)s2)c1	2	1	0	1	14*	-4	7	0
CCN(CC)C(=O)CSc1nnc(-c2ccc(C(C)(C)C)cc2)n1Cc1ccco1	/	-2	-2	-3	2	/	/	/
COc1ccc(OC)c(C=C2CCc3ccccc3C2=O)c1	/	-1	0	2	14*	/	3	0
O=C(Nc1ccc2oc(-c3ccccc3)nc2c1)C1CCCO1 (centres undefined)	4	3	1.2*	5	28*	15	15*	1
Cc1cc(C(=O)CN2C(=O)c3cccc(N)c3C2=O)c(C)n1Cc1cccs1	2	4.1*	1.0*	6.0*	15*	-23	15*	1
N#Cc1cccc(NC(=O)CSc2nnc(-c3n[nH]c4ccccc34)o2)c1	1	-1	0	1	15*	-4	10	0
COc1cccc(-c2cnc(C(O)c3cc(C)c(OC)c(C)c3)[nH]2)c1 (centres undefined)	/	0	1	-2	-2	/	/	/
COc1ccc(-c2cc(C(=O)NN=Cc3ccccc3F)[nH]n2)cc1	/	-1	-1	-2	3	/	/	/
COc1ccc(/C=C/C(=O)Nc2ccccc2)cc1OC	0	3	0	2	17*	5	10	0
Cc1ccc(NC(=O)C2CCN(c3nnc(-n4cccc4)s3)CC2)c(C)c1	/	0	-1	-1	0	/	/	/
O=C(NC(=S)Nc1ccccc1N1CCCCC1)c1ccccc1	-1	-1	-1	0	-3	-33	/	/
CCOC(=O)c1sc(NC(=O)c2ccccc2)cc1C	1	1	0	3	17*	7	13*	1
Cc1cnc(C(=O)Nc2ccc3c(c2)CCC3)cn1	1	4.1*	0	4	14*	-11	17*	1
O=C(Cc1ccccc1)N/N=C/c1ccc2c(c1)OCO2	/	1	-1	4	16*	11	12*	0
CCN1C(=O)/C(=C\N(C(C)=O)c2ccccc2)OC1=S	1	1	-1	-1	3	1	/	/
COc1ccc(-c2csc(C)n2)cc1OC	0	0	-1	-1	0	-8	/	/
SMILES	DAX1 inh-1	DAX1 inh-2	ssDAF-12 act	hcDAF-12 act	hgDAF12 agonist	PolyA inhibitor	hgDAF12 conf	LXR ag 2
O=C(O)c1cc2c(o1)CCC/C2=N\O	1	0	-2	0	1	/	/	/
Cc1ccc(C(=O)NCc2ccc3c(c2)CCO3)cc1C	2	1	-2	-2	4	-8	/	/
O=C(Cc1ccccc1)Nc1ccc2c(c1)OC1(CCCC1)O2	0	4	0	1	14*	/	15*	0
CC(C)N(c1cc(=O)nc2ccccn12)C(C)C	/	0	-1	2	0	/	/	/
O=C(N/N=C/c1ccccn1)c1c[nH]c2ccccc12	3	1	0	4	15*	-4	13*	1
CCCc1ccc(-c2cc(NC(=O)CSc3nnc(N)s3)n(-c3ccccc3)n2)cc1	1	4.1*	0	5	14*	-6	19*	1
COC(C(=O)N/N=C(\C)c1ccc(O)cc1)c1ccccc1 (centres undefined)	0	1	1	5	14*	-10	1	0
Cc1occc1C(=O)Nc1ccc(OCc2ccccc2)cc1	0	4.4*	0	4	14*	-2	19*	0
Cc1ccc(-c2nc3ccccn3c2C=O)cc1	2	2	1	5.8*	14*	-7	12*	0
CCC(=O)Nc1ccccc1C(=O)OCC(=O)c1ccccc1	4	3.7*	1.3*	-2	16*	-2	17*	1
Cc1ccc(/C=C/C(=O)c2ccccc2O)cc1	3	0	-1	-2	1	5	/	/
Cc1ccnc(N=Cc2nc(-c3ccccc3Br)oc2O)c1	0	2	1	0	15*	5	6	0
NC(=O)C1CCN(c2nc(-c3ccc4c(c3)OCCCO4)cs2)CC1	/	/	0	2	17*	/	18*	1
C/C(=N/NS(=O)(=O)c1ccccc1)c1ccc(NC(=O)C2CC2)cc1	0	0	0	0	0	-9	/	/
CCOc1ccc(NC(=O)c2ccco2)cc1	0	4	0	2	15*	22	13*	1
CCCCC(=O)N(Cc1ccccc1)c1ccccc1C(=O)Nc1cc(OC)ccc1OC	/	-1	-1	-1	0	/	/	/
CCOc1ccc(-c2nnc(-c3ccccc3)o2)cc1	1	3	1	6.0*	14*	-9	12*	1
CCOC(=O)c1ccc(NC(=O)/C=C/c2cccs2)cc1	0	1	0	2	19*	-10	9	0
Cc1ccc(C(=O)N/N=C2\CCc3ccccc32)c(C)c1	2	2	0	0	15*	34	14*	1
CC(NC(=O)CSc1ncn[nH]1)c1ccc(Cl)cc1Cl (centres undefined)	0	0	-1	-2	-1	-5	/	/
